The values that follow come from paper PMC7862700, “An all-to-all approach to the identification of sequence-specific readers for epigenetic DNA modifications on cytosine”.

Test in all cases: DAPPL (digital affinity profiling via proximity ligation, sequencing); 10 mM Tris-HCl pH 7.5, 50 mM NaCl, 1 mM DTT, 4% glycerol, room temperature, 30 min; GST-TFs on glutathione beads, 16-mer random dsDNA library, 0.1% formaldehyde crosslink after washing; high values mean tight binding
The target in assay [1] is T1, FEV (Homo sapiens, UniProt Q99581 1-238).
T1 sequence: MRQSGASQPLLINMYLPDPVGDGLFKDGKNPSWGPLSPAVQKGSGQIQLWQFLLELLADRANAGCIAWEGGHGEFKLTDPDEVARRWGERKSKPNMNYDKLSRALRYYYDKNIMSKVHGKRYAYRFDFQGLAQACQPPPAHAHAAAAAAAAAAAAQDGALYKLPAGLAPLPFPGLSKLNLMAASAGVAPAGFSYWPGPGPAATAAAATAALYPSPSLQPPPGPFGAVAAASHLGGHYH
The settings on record: protein: recombinant; tags: N-terminal GST; dsDNA, one strand shown. In outline:
(§1)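 Each value of binding signal is a hexamer's read frequency for a factor divided by the same hexamer's frequency in the tag-only sample. Barcoded, bead-captured GST fusions of human transcription factors made in yeast were pooled with that sample and incubated with 200 nmole of a random double-stranded 16-mer DNA library in Tris/NaCl/DTT/glycerol buffer at room temperature for 30 min. Washing, 0.1% formaldehyde crosslinking, proximity ligation, PCR and Illumina NextSeq500 sequencing followed.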

Assay [2] concerns the target ETV5 (Homo sapiens, UniProt P41161 1-510). As to conditions: protein: recombinant; tags: N-terminal GST; dsDNA, one strand shown. In outline: as §1
The target of assay [3] is HSF1 (Homo sapiens, UniProt Q00613 1-529). The settings on record: protein: recombinant; tags: N-terminal GST; chain copies: 3; dsDNA, one strand shown. In outline: as §1
Chain of HSF1 (Q00613 whole entry): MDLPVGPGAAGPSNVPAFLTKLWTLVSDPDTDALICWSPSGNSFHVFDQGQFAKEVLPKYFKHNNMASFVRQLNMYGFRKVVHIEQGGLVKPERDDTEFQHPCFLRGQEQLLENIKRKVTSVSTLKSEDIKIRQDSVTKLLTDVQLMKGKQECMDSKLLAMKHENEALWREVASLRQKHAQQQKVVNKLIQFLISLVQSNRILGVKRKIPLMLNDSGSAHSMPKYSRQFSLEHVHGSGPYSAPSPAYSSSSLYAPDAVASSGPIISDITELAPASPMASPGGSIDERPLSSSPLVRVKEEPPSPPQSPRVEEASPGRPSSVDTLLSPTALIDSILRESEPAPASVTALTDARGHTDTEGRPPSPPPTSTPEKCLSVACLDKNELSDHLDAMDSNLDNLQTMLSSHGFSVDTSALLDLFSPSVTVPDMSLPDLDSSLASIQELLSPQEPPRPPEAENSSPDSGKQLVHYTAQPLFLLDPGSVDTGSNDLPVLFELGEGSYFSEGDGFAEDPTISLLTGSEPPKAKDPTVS
In assay [4] the target is T2, SPIC (Homo sapiens, UniProt Q8N5J4 1-248).
T2 sequence: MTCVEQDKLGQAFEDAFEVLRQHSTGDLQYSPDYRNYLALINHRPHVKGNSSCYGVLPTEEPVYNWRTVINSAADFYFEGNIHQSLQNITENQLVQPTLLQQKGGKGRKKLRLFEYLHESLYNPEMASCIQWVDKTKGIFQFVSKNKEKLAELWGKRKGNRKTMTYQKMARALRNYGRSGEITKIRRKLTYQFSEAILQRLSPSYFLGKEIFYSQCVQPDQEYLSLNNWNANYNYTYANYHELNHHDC
The settings on record: protein: recombinant; tags: N-terminal GST; dsDNA, one strand shown. In outline: as §1

The target of assay [5] is ELF4 (Homo sapiens, UniProt Q99607 1-663). The settings on record: protein: recombinant; tags: N-terminal GST; dsDNA, one strand shown. A digest of the protocol:
as §1

Assay [6] deals with T3, ELK4 (Homo sapiens, UniProt P28324-2 1-405).
T3 sequence: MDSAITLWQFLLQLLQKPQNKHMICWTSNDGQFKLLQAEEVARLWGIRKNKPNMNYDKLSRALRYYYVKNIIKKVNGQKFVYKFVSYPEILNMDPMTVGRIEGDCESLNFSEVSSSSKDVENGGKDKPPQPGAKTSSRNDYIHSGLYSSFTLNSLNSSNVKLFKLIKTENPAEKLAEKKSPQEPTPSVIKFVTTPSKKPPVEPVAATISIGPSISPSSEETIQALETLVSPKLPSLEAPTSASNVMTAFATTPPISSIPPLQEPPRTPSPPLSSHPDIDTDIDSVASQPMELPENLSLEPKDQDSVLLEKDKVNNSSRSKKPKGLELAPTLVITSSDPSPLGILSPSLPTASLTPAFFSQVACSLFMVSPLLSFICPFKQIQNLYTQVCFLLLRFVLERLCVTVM
The settings on record: protein: recombinant; tags: N-terminal GST; dsDNA, one strand shown. A digest of the protocol: as §1

Assay [7] concerns the target T4, ETV2 (Homo sapiens, UniProt O00321 1-342).
T4 sequence: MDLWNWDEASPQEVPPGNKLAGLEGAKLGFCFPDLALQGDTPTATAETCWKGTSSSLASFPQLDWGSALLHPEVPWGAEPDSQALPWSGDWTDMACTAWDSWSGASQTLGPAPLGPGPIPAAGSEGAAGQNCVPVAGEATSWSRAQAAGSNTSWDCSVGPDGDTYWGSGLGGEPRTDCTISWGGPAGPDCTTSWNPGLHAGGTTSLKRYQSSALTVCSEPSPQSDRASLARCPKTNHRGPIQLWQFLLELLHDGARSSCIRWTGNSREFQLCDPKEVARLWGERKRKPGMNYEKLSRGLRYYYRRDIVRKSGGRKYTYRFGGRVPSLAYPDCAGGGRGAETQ
As to conditions: protein: recombinant; tags: N-terminal GST; dsDNA, one strand shown. A digest of the protocol:
as §1

In assay [8] the target is T5, ELF3 (Homo sapiens, UniProt P78545 1-371).
T5 sequence: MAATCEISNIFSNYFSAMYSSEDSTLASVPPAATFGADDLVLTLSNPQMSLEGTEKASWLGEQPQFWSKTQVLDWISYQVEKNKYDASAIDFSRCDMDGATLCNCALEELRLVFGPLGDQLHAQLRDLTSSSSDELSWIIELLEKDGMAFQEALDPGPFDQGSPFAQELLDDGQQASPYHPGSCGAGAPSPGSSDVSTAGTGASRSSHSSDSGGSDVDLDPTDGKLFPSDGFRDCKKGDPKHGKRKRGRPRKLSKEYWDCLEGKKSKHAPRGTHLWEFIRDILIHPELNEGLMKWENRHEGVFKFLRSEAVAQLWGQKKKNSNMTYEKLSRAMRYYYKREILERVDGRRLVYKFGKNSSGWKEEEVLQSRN
The settings on record: protein: recombinant; tags: N-terminal GST; dsDNA, one strand shown. In outline: as §1

The target of assay [9] is CRX (Homo sapiens, UniProt O43186 1-299). The settings on record: protein: recombinant; tags: N-terminal GST; dsDNA, one strand shown. A digest of the protocol:
as §1

The target of assay [10] is ETV1 (Homo sapiens, UniProt P50549 1-477). As to conditions: protein: recombinant; tags: N-terminal GST; dsDNA, one strand shown. In outline: as §1
Chain of ETV1 (P50549 whole entry): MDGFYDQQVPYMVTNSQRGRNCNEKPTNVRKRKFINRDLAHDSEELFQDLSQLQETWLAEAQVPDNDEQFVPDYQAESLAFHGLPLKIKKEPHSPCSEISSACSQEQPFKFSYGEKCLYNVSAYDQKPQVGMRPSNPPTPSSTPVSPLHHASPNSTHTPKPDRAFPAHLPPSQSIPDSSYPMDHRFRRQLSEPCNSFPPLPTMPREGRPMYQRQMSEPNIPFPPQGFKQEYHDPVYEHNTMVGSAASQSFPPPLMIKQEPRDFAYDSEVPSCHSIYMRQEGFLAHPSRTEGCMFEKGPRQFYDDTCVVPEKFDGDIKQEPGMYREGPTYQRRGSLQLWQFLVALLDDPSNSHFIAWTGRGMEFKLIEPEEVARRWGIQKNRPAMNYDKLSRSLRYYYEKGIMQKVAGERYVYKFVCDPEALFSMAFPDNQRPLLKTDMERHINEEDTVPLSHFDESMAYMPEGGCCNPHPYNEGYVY
Assay [11] concerns the target T6, ERF (Homo sapiens, UniProt P50548 1-548).
T6 sequence: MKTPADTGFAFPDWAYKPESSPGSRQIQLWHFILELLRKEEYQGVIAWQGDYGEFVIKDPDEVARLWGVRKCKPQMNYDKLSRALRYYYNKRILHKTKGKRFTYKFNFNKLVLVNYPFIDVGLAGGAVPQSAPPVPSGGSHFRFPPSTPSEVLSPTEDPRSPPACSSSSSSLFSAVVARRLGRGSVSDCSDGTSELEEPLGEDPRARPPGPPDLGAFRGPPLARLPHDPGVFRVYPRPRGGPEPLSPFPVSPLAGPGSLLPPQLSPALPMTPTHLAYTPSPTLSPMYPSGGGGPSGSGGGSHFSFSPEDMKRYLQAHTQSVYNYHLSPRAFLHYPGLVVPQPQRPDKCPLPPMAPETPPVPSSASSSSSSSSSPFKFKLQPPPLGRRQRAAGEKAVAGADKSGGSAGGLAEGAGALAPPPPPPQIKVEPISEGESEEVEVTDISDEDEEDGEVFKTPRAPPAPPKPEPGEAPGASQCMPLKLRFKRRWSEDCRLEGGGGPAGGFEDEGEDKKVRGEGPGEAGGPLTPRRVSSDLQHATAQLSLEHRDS
As to conditions: protein: recombinant; tags: N-terminal GST; dsDNA, one strand shown. A digest of the protocol: as §1

Assay [12] has as its target T7, ETV3L (Homo sapiens, UniProt Q6ZN32 1-361).
T7 sequence: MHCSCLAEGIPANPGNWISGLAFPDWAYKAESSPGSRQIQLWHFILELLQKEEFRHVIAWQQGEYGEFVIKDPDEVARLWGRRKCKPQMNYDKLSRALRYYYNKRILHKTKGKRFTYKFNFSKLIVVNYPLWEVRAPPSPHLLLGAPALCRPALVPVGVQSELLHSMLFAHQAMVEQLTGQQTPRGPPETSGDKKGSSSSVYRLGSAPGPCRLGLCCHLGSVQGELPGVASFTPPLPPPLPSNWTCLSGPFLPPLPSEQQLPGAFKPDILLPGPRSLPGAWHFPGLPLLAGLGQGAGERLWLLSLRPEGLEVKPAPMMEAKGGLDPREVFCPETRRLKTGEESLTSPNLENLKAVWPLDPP
The settings on record: protein: recombinant; tags: N-terminal GST; dsDNA, one strand shown. In outline:
as §1

The target of assay [13] is T8, ETS2 (Homo sapiens, UniProt P15036 1-469).
T8 sequence: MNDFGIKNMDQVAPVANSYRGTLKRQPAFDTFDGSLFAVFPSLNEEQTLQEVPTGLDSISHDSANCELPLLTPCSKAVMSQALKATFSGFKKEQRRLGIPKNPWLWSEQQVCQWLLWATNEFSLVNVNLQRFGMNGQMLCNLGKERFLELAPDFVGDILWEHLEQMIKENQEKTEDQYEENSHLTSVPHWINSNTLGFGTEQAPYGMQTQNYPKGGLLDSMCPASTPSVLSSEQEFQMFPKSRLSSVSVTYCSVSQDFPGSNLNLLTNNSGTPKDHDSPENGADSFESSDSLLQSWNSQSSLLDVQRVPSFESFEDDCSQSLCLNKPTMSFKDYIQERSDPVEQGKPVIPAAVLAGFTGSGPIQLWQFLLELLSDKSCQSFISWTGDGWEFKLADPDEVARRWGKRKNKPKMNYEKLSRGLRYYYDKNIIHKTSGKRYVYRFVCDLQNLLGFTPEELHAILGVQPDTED
The settings on record: protein: recombinant; tags: N-terminal GST; dsDNA, one strand shown. In outline: as §1

For assay [14], the target named is T9, SPDEF (Homo sapiens, UniProt O95238 1-335).
T9 sequence: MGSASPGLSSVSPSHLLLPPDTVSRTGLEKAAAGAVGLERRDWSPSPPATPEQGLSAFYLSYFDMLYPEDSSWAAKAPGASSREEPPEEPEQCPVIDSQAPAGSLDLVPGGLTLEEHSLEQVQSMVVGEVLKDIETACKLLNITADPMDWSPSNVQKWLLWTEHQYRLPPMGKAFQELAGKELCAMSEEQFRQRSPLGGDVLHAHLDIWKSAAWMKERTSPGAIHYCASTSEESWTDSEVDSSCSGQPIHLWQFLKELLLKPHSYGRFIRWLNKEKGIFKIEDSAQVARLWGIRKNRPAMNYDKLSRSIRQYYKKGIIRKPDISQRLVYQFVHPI
The settings on record: protein: recombinant; tags: N-terminal GST; dsDNA, one strand shown. In outline: as §1

For assay [15], the target named is T10, ETV7 (Homo sapiens, UniProt Q9Y603 1-341).
T10 sequence: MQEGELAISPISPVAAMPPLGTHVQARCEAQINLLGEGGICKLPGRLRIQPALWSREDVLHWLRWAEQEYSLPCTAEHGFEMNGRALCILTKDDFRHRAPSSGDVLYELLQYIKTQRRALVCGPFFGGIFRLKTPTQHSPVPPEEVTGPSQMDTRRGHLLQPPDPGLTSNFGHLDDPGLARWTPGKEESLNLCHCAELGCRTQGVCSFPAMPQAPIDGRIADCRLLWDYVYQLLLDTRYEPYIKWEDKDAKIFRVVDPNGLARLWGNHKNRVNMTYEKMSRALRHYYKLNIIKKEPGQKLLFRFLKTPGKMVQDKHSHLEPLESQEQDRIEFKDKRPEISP
The settings on record: protein: recombinant; tags: N-terminal GST; dsDNA, one strand shown. In outline: as §1

The target of assay [16] is T11, ELF5 (Homo sapiens, UniProt Q9UKW6-2 1-255).
T11 sequence: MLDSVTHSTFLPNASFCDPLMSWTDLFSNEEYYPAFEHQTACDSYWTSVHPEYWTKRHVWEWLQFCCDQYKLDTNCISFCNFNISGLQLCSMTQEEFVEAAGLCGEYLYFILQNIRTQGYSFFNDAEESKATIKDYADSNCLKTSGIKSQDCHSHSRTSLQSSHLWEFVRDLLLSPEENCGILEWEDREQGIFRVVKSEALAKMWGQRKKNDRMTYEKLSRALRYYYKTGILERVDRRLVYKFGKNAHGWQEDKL
As to conditions: protein: recombinant; tags: N-terminal GST; dsDNA, one strand shown. In outline: as §1

The target in assay [17] is T12, ETV3 (Homo sapiens, UniProt P41162-2 1-143).
T12 sequence: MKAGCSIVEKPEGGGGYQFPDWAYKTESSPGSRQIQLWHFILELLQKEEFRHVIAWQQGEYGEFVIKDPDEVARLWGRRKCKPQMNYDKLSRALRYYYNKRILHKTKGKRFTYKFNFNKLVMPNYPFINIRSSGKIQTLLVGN
The settings on record: protein: recombinant; tags: N-terminal GST; dsDNA, one strand shown. A digest of the protocol: as §1

Assay [18] has as its target ETV6 (Homo sapiens, UniProt P41212 1-452). The settings on record: protein: recombinant; tags: N-terminal GST; dsDNA, one strand shown. A digest of the protocol: as §1

Chain of ETV5 (P41161 whole entry): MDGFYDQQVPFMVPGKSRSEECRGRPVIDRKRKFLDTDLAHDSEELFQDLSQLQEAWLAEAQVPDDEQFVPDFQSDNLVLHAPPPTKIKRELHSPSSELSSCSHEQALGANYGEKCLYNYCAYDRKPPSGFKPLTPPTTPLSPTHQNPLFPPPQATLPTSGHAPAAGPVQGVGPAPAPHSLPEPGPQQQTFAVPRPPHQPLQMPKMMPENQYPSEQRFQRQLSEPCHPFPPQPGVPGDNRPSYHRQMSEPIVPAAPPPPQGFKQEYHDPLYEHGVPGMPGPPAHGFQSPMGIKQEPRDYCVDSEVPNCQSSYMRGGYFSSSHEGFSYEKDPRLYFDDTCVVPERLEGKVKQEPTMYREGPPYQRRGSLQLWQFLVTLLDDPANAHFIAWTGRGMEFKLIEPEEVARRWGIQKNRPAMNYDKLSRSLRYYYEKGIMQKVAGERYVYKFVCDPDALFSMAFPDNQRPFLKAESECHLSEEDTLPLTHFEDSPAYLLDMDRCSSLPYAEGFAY
Chain of CRX (O43186 whole entry): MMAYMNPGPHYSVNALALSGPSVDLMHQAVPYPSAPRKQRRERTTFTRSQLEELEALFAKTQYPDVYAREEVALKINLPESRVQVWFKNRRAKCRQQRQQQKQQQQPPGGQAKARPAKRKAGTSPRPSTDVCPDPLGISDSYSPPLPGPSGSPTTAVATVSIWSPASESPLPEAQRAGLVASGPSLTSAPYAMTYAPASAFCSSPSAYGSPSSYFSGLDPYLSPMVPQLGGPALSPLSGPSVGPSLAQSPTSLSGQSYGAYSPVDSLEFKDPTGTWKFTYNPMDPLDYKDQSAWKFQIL
Chain of ELF4 (Q99607 whole entry): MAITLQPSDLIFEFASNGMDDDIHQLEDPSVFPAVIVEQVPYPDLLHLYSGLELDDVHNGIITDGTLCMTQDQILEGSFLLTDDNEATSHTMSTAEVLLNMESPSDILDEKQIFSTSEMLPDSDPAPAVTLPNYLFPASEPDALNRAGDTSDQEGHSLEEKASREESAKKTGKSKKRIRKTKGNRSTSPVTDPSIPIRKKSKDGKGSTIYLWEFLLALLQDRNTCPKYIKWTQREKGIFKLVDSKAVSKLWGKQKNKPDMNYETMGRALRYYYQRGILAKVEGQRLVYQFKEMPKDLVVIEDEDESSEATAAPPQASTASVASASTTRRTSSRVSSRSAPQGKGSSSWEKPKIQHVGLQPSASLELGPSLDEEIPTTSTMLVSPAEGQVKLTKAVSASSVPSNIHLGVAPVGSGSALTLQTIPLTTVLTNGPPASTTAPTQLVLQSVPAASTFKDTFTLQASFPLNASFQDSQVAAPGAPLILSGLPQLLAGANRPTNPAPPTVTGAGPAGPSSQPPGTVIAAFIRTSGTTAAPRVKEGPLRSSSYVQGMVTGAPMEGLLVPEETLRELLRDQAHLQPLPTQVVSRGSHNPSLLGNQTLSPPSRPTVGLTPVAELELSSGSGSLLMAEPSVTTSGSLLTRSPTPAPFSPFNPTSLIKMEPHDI
Chain of ETV6 (P41212 whole entry): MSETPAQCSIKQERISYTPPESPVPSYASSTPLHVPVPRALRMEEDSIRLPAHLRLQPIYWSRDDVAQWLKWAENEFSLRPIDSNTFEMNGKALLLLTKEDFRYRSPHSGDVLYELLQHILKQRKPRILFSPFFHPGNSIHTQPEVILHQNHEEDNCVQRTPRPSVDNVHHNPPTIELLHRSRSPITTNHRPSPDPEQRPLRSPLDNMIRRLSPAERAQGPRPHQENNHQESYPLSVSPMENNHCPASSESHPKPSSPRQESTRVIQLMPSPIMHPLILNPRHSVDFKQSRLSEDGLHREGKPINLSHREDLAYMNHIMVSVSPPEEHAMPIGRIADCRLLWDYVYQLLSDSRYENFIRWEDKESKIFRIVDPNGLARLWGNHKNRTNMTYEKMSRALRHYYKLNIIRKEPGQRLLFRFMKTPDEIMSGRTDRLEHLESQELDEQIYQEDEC

In the case of TCTACT, the binding signal is 1.39 fold enrichment (6-mer frequency, TF over GST control) in [1]; 1.39 fold enrichment (6-mer frequency, TF over GST control) in assay [2]; 1.51 fold enrichment (6-mer frequency, TF over GST control) in assay [3]; 1.51 fold enrichment (6-mer frequency, TF over GST control) in assay [4]; 1.34 fold enrichment (6-mer frequency, TF over GST control) in [5]; 1.27 fold enrichment (6-mer frequency, TF over GST control) in [6]. For the same sequence, the binding signal in [7] was 1.31 fold enrichment (6-mer frequency, TF over GST control); in assay [8], 1.38 fold enrichment (6-mer frequency, TF over GST control); in [9], 1.45 fold enrichment (6-mer frequency, TF over GST control); in assay [10] it was 1.47 fold enrichment (6-mer frequency, TF over GST control); in assay [11], 1.42 fold enrichment (6-mer frequency, TF over GST control); in assay [12] it was 1.51 fold enrichment (6-mer frequency, TF over GST control). Also, the binding signal is 1.41 fold enrichment (6-mer frequency, TF over GST control) in assay [13]; 1.42 fold enrichment (6-mer frequency, TF over GST control) in assay [14]; 1.32 fold enrichment (6-mer frequency, TF over GST control) in assay [15]; 1.37 fold enrichment (6-mer frequency, TF over GST control) in assay [16]; 1.2 fold enrichment (6-mer frequency, TF over GST control) in assay [17]; 1.41 fold enrichment (6-mer frequency, TF over GST control) in assay [18].
